Compounds without any hit were thinned out: in the full panel of roughly 83,000, 20% have a hit.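 Percent growth is the endpoint: 0 to 100 indicates growth inhibition (40 means 60% inhibition), 0 means no net growth, and negative values indicate cell death.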 Values without a mark were called inactive. Activity calls are given as the source filed them. Rule for the calls: active = growth percent below 10; inactive = the rest.
Tests used:
Assay in all cases: NCI-60 one-dose screen, 48 h (100 = growth as untreated, 0 = no growth, -100 = all killed)
Settings in all cases: 10 µM
[1] = tested on: SK-MEL-2 melanoma
[2] = tested on: EKVX NSCLC
[3] = tested on: SN12C renal
[4] = tested on: UO-31 renal
[5] = tested on: TK-10 renal
[6] = tested on: ACHN renal
[7] = tested on: CAKI-1 renal
[8] = tested on: A498 renal
[9] = tested on: CCRF-CEM leukemia
[10] = tested on: MOLT-4 leukemia

Row | SMILES | growth [1] | growth [2] | growth [3] | growth [4] | growth [5] | growth [6] | growth [7] | growth [8] | growth [9] | growth [10]
1 | COc1ccc(/C(=N\N)C(=O)c2ccccc2)cc1 (tested in a mixture with another compound) | 112% | 91.4% | 88.5% | 81.1% | 108% | 98.3% | 90.8% | 83.2% | 88.2% | 80.4%
2 | O=S(=O)(Oc1ccc(-c2ccc3sccc3c2)cc1)c1ccc(F)cc1 | 114% | 91.5% | 96.5% | 92.2% | 93.7% | 107% | 82.7% | 95.3% | 86.1% | 89.4%
3 | CC(=O)Nc1ccc(CC[C@H]2CCC/C=C/[C@@H]3C[C@H](O)C[C@H]3[C@H](O)/C=C/C(=O)O2)cc1 | -28.6% (active) | 8.89% (active) | 5.85% (active) | 6.87% (active) | -45.5% (active) | 4.68% (active) | 16% | -32.9% (active) | -4.29% (active) | -6.82% (active)
4 | O=C(CSc1nccc(Nc2cccc3ccccc23)n1)c1ccc(Cl)cc1 | 102% | 76.9% | 82.6% | 49.8% | 112% | 91.7% | 60.3% | 105% | 83.1% | 88.1%
5 | COc1cc(NC(=O)C2=C(N3CCOCC3)/C(=C/c3ccc(Cl)cc3)CC2)cc(OC)c1OC | 85.4% | 93.4% | 83.4% | 72.8% | 121% | 93.5% | 84.6% | 98.3% | 39.8% | 49.3%
6 | OCC1OC(n2ccc3c(NO)ncnc32)C(O)C1O (stereo not given) | -78.6% (active) | -15.3% (active) | -27.2% (active) | -25% (active) | -15.1% (active) | -15.3% (active) | 1.77% (active) | -51.1% (active) | -8.6% (active) | -32.9% (active)
7 | COc1ccc(NC(=O)C2CC3C=CC2C3)c([N+](=O)[O-])c1 (stereo not given) | 104% | 101% | 91.6% | 92.4% | 109% | 98.4% | 92.6% | 103% | 95.6% | 86.8%
8 | O=[N+]([O-])c1cccc(/C=N/NC(=S)NC23CC4CC(CC(C4)C2)C3)c1 | 96% | 71.2% | 83.1% | 89.9% | 96.6% | 49.6% | 89.9% | 97.1% | 86.2% | 96.3%
9 | Brc1ccc2c(c1)-c1ccccc1C1=NCCN12 | -39.7% (active) | -2.72% (active) | -7.57% (active) | -16.6% (active) | -12.5% (active) | -22.2% (active) | -5.84% (active) | -75.7% (active) | -12% (active) | -7.7% (active)
10 | COc1cc(/C=C/c2cc(/C=C/c3ccc(O)c(OC)c3)n(C(=O)Nc3ccc(C)cc3)n2)ccc1O | -14% (active) | 20.3% | 18.3% | 0.972% (active) | 28.5% | 16.1% | 8.65% (active) | -12% (active) | 0.439% (active) | 0.114% (active)
11 | O=C(Cn1cc(CO)nn1)Nc1nc2ccccc2s1 | 107% | 94.1% | 96.5% | 72.6% | 106% | 104% | 88.9% | 118% | 103% | 104%
12 | O=C1/C=C/[C@@H](O)[C@@H]2C[C@@H](O)C[C@H]2/C=C/CCC[C@H](C(F)(F)F)O1 | -18.3% (active) | 10.3% | 4.4% (active) | -6.75% (active) | -21% (active) | 3.63% (active) | 4.59% (active) | -18.2% (active) | 1.24% (active) | -0.315% (active)
13 | CC(=O)C1CCC2C3CC=C4CC(SC(=N)N)CCC4(C)C3CCC12C (stereo not given) | 32.3% | 55.2% | 47.1% | 63% | 66.8% | 54.4% | 62.7% | 78.3% | 6.89% (active) | -5.72% (active)
14 | CCOC(=O)Cn1c(=O)c2sc3ncccc3c2n2nnc(-c3ccccc3)c12 | 103% | 104% | 97.4% | 60.2% | 132% | 95.5% | 93.4% | 152% | 86.3% | 89.6%
15 | CCCN1CN2C(=O)N3CN(CCC)CN4C(=S)N(C1)C2C34 (stereo not given) | 102% | 95.2% | 100% | 94.6% | 93.2% | 94.4% | 90.4% | 108% | 94.9% | 103%
16 | Cc1ccc(C(=O)/C=C/c2ccccc2)s1 | 102% | 82.3% | 103% | 77.7% | 108% | 121% | 92.4% | 90.5% | 99.8% | 100%
17 | Cc1ccc2nc(Cl)c(-c3nc4ccccc4o3)cc2c1 | 94.2% | 88.1% | 104% | 62.9% | 115% | 76% | 105% | 75.6% | 98.1% | 81.4%
18 | COc1ccc(/C(C#N)=C/c2cccc(OC)c2OC)cc1 | 77.1% | 99.9% | 89.8% | 78.1% | 96.7% | 99% | 74.7% | 87.2% | 80.5% | 82.8%
19 | COc1cc2c(cc1NC(=O)C(Cl)Cl)-c1ccc(NC(=O)C(Cl)Cl)cc1C2 | -14.7% (active) | -9.2% (active) | 58.6% | -9.34% (active) | -12.3% (active) | -43.4% (active) | -35.4% (active) | 10.1% | 81.9% | 94.8%
20 | CCOC(=O)CC(S(=O)(=O)c1ccccc1)S(=O)(=O)c1ccccc1 | 97.4% | 113% | 95.7% | 72.4% | 56.4% | 63.6% | 90.1% | 115% | 62.7% | 87.1%
21 | COc1cc(/C=C/c2cc(/C=C/c3ccc(O)c(OC)c3)n(C(=O)Nc3ccccc3Cl)n2)ccc1O | -12.3% (active) | 17.7% | 14.2% | -34.8% (active) | 16.1% | 12.8% | 7.29% (active) | -11.8% (active) | -4.54% (active) | -4.57% (active)
